Reference: PubChem BioAssay
Values joined by “and” are separate entries in the source; they are usually repeats but may differ in a detail not shown here. Identical values can stand only once. A structure can be active in one record and inactive in another. Active and inactive are the calls of the source. No stated cut-off is given here; in the data, active means fold change permeability below about 0.7 or above about 1.3; inactive means in between.

Assay: modulators of brain endothelial barrier permeability, primary screen, cell-based, FITC-avidin fluorescence, HTS (AID 1963498); further: test concentration not given here
Settings: actives lie on both sides

| Compound | fold change permeability |
| --- | --- |
| CC(C)NC[C@H](O)c1ccc(O)c(O)c1 | 1.2 (inactive) and 1.8 (active) |
| Nc1c(S(=O)(=O)O)cc(Nc2ccc(Nc3nc(Cl)nc(Nc4cccc(S(=O)(=O)O)c4)n3)c(S(=O)(=O)O)c2)c2c1C(=O)c1ccccc1C2=O | 0.7 (active) |
| CN(C)CC[C@@H](c1ccc(Cl)cc1)c1ccccn1 | 1.1 (inactive) |
| CCC1(C)CC(=O)NC1=O (stereo not given) | 0.7 (active) |
| N[C@@H](Cc1cnc[nH]1)C(=O)O | 0.9 (inactive) |
| CCCNC(=O)Nc1ccc(Oc2ncnc3cc(OC)c(OC)cc23)cc1Cl | 1.1 (inactive) |
| CCNCc1nc2c(N)nc3ccccc3c2n1CC(C)(C)O | 1.1 (inactive) |
| O=C(CCCN1CCC(O)(c2cccc(C(F)(F)F)c2)CC1)c1ccc(F)cc1 | 1.6 (active) |
| C[n+]1cc2c3c(ccc2c2ccc4cc5c(cc4c21)OCO5)OCO3 | 2.1 (active) |
| C[C@H](N[C@@H](CCc1ccccc1)C(=O)O)C(=O)N1CCC[C@H]1C(=O)O | 0.6 (active) |
| CN1CCN(C2=Nc3ccccc3Oc3ccc(Cl)cc32)CC1 | 1.3 (active) |
| NC(=O)OCC(COC(N)=O)c1ccccc1 | 0.8 (inactive) |
| CN1C(=O)CC[C@H]1c1cccnc1 | 0.9 (inactive) |
| C/C(O)=C(\C#N)C(=O)Nc1ccc(C(F)(F)F)cc1 | 1.2 (inactive) |
| O=C(O)c1cc([N+](=O)[O-])ccc1NCCCc1ccccc1 | 1 (inactive) |
| CC(C)NCC(O)c1ccc(NS(C)(=O)=O)cc1 (stereo not given) | 0.7 (active) |
| N#Cc1c2nc3ccccc3nc2n2ccc(NC(=O)c3cccs3)cc12 | 1.2 (inactive) |
| Cc1cccc(Nc2ccccc2C(=O)O)c1 | 0.9 (inactive) |
| O=C1NC(=O)C(c2ccccc2[N+](=O)[O-])=C1Nc1ccc(O)c(Cl)c1 | 1.4 (active) |
| N#C/C(=C1/SC[C@@H](c2ccc(Cl)cc2Cl)S1)n1ccnc1 | 1.6 (active) |

| Compound | fold change permeability |
| --- | --- |
| O=C1Nc2ccc(I)cc2/C1=C/c1cc(Br)c(O)c(Br)c1 | 0.7 (active) |
| COC(=O)C1=C(C)NC(C)=C(C(=O)OCCN(C)Cc2ccccc2)C1c1cccc([N+](=O)[O-])c1 (stereo not given) | 1 (inactive) |
| CC[C@]1(O)C[C@H]2CN(CCc3c([nH]c4ccccc34)[C@@](C(=O)OC)(c3cc4c(cc3OC)N(C=O)[C@H]3[C@@](O)(C(=O)OC)[C@H](OC(C)=O)[C@]5(CC)C=CCN6CC[C@]43[C@@H]65)C2)C1 | 2.1 (active) |
| CCN1CCCC1CNC(=O)c1cc(S(N)(=O)=O)ccc1OC (stereo not given) | 0.7 (active) |
| Nc1nc2ccc(Cl)cc2c2nc(-c3ccco3)nn12 | 1.3 (active) |
| CC(C)(C)c1ccc(C(=O)CCCN2CCC(OC(c3ccccc3)c3ccccc3)CC2)cc1 | 1.6 (active) |
| CS(=O)(=O)Nc1ccc([N+](=O)[O-])cc1Oc1ccccc1 | 0.8 (inactive) |
| N#Cc1c(N2C[C@@H]3NCCO[C@H]3C2)c(F)cc2c(=O)c(C(=O)O)cn(C3CC3)c12 | 0.9 (inactive) |
| O=C(C(c1ccccc1)c1ccccc1)N1CCN(CC(O)COc2cccc3ncccc23)CC1 (stereo not given) | 0.8 (inactive) |
| NCCS | 0.9 (inactive) |
| CCCCCCCCCCCCCCCC(=O)OC(CC(=O)O)C[N+](C)(C)C (stereo not given) | 1.3 (active) |
| N#CSCC(=O)c1ccc(O)c(O)c1 | 1.1 (inactive) |
| CC(Nc1nc(N2CCNCC2)nc2ccccc12)c1ccccc1 (stereo not given) | 2.4 (active) |
| CC(CN(C)C)CN1c2ccccc2CCc2ccccc21 (stereo not given) | 1.4 (active) |
| NC12CC3CC(CC(C3)C1)C2 | 0.9 (inactive) |
| C=CCNc1ncnc2ccc(Br)cc12 | 1.2 (inactive) |
| COc1cc(N2CCN(C)CC2)ccc1Nc1nccc(-c2cn(C)c3cnccc23)n1 | 1.2 (inactive) |
| C[C@H](NC(=O)CNC(=O)c1cccc(Cl)c1)c1ccccc1 | 1.1 (inactive) |
| Cc1nc2n(c(=O)c1CCN1CCC(c3noc4cc(F)ccc34)CC1)CCCC2O (stereo not given) | 1 (inactive) |
| O=c1cc(-c2ccc([N+](=O)[O-])cc2)nc2c(-c3ccc(Cl)cc3)c(Cc3ccccc3)[nH]n12 | 1.2 (inactive) |
